Screens as filed in PubChem.
M1 antagonist = blocks the rat M1 muscarinic receptor response to acetylcholine; P08482; CHO-M1 cells, Fluo-4 calcium, ACh EC80 antagonist mode; stronger effect = lower value; B-score at 10 µM; 64,000 tested, 3.4% active; AID 628;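 active = calcium fluorescence response, raw or row-and-column corrected B-score, differing from the plate sample mean either way at a set confidence level, mostly lower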
Target sequence (P08482 whole entry, looked up): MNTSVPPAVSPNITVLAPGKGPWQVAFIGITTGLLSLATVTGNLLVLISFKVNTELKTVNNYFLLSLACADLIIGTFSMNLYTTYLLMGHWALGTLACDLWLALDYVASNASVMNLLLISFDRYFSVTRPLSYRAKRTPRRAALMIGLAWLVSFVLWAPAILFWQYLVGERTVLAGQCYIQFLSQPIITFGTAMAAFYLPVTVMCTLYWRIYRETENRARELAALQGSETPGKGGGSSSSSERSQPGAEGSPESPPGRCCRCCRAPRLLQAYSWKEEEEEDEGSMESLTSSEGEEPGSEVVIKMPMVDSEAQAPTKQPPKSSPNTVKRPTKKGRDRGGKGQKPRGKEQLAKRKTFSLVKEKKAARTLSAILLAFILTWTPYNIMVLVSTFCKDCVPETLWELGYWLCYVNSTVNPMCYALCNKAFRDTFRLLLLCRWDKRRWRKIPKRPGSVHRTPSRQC
M1 agonist = agonists of M1 muscarinic receptor. B-score at 10 µM. AID 626. 64,000 tested, 3% active. CHO-M1 cells, Fluo-4 calcium fluorescence, agonist mode; stronger effect = higher value;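 active = fluorescence rise, raw or as B-score row- and column-corrected plate score, outside the 99.7% band of its plate's samples, either direction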
PLAP activator = activates human placental alkaline phosphatase | 96,000 tested, 1.2% active | activation fold at 20 µM | purified PLAP enzyme, luminescent substrate read-out; stronger effect = higher value | P05187; in the data active = activation fold above about 2
Cav32 inh = blocks human Cav3.2 T-type calcium channel | Cav3.2-expressing cells, Fluo-4 calcium fluorescence FDSS; stronger effect = lower value | B-score at 10 µM | 100,000 tested, 4% active | AID 449739;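 active = single-dose well whose peak fluorescence ratio is a statistical outlier from its plate by either plate-standardised score or position-corrected B-score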
Numbers without * were called inactive; . = no result shown. Shown are actives, neighbours in structure and some others; about 7.6% of the full set was active somewhere.

SMILES	M1 antagonist	M1 agonist	PLAP activator	Cav32 inh
Cc1cc2ncn(-c3ncnc4sc5c(c34)CCC(C)C5)c2cc1C (centres undefined)	.	.	1	.
CCOc1cc(C2c3c(n[nH]c3C)C(=O)N2c2ccc(Br)cc2)ccc1O (centres undefined)	0.72	0.35	2.3*	-1.6
COc1ccc(Br)cc1C1NC(=O)NC(C)=C1C(=O)N(C)C (centres undefined)	.	.	0.8	0.5
Cc1nnc(SCc2ccc(C(=O)O)cc2)s1	.	.	1.1	1.5
CC(C)c1ccccc1-n1c(SCC(=O)N2CCN(c3ccccc3)CC2)nnc1-c1cccnc1	.	.	1.5	-4.4*
NC(=O)CC(NC(=O)Cc1ccc(Br)cc1)c1ccc(NCc2ccc(F)c(F)c2)c([N+](=O)[O-])c1 (centres undefined)	.	.	.	-0.076
Cc1csc(NC(=O)CSc2nnc(Cc3cccn3C)n2-c2ccc(F)cc2)n1	0.39	-0.51	1.4	-5.8*
CC(=O)Nc1ccc(Nc2ncnc3c2cnn3-c2ccc(C)cc2C)cc1	.	.	2*	0.77
O=C(CSc1nnc2c(n1)[nH]c1ccccc12)Nc1ccc2c(c1)OCO2	.	.	1.2	-0.26
CCc1nnc(NC(=O)CSc2nnc(CNc3ccc(Cl)cc3)o2)s1	1.2	-0.072	0.9	-4*
NC(=O)NC(=O)CSc1nnc(-c2ccco2)n1Cc1ccccc1	.	.	1	-0.029
O=C1c2cccc3c(N4CCCCC4)ccc(c23)C(=O)N1CCO	.	.	0.8	-6.1*
COCc1[nH]nc2c1C1(C(=O)N(C)c3ccccc31)C(C#N)=C(N)O2 (centres undefined)	-0.17	-0.16	1	0.1
CN(C)S(=O)(=O)Oc1ccsc1C(=O)Nc1ccc(Cl)cc1	.	.	0.8	-4.4*
Cn1cccc1Cc1nnc(SCC(=O)Nc2ccc(F)cc2F)n1-c1ccc(F)cc1	0.028	-0.17	1.6	-4.5*
COC(=O)CSc1nnc(CNc2nc(-c3ccccc3)cs2)n1C	.	.	.	0.33
O=C(CCSc1nnc2scc(-c3ccccc3)n12)NCc1ccc2c(c1)OCO2	-0.62	2.5	0.9	1.2
O=C(Nc1nc2ccccc2[nH]1)C1CC(=O)N(c2ccc3c(c2)OCCO3)C1 (centres undefined)	-0.02	-0.23	2.9*	-0.47
Brc1nnc2n1-c1ccccc1Sc1ccccc1-2	.	.	.	-0.65
Cc1nn(C)cc1C1C2=C(CC(C)(C)CC2=O)N(c2ccccc2)C2=C1C(=O)CC(C)(C)C2	.	.	2*	1.7
O=C(CSc1ccc(-c2nc3ccccc3[nH]2)cn1)N1CCN(C(=O)c2ccco2)CC1	-1	12*	1.4	0.25
CCOC(=O)Cc1ccc(NC(=O)c2ccc(C(C)(C)C)cc2)cc1	.	.	1.1	-8.1*
CN1C(=O)c2oc3ccc(Br)cc3c(=O)c2C1c1ccncc1 (centres undefined)	-0.055	0.0096	0.9	.
CCCCCOCC1CC(C/C(C)=N/Nc2nc(-c3ccccc3)cs2)C(=O)O1 (centres undefined)	.	.	1.1	-0.41
COc1ccc(N2CCN(C(=O)CN(c3ccccc3)S(=O)(=O)c3ccc(OC)cc3)CC2)cc1	.	.	1	0.71
SMILES	M1 antagonist	M1 agonist	PLAP activator	Cav32 inh
O=S(=O)(C/C(=C/CO)S(=O)(=O)c1ccccc1)c1ccccc1	1	0.088	1.1	.
C=CCn1c(=O)n(CCOC)c(=O)c2sc3ccccc3c21	0.67	-1.2	0.9	-0.26
CCCCC(c1nnnn1CC1CCCO1)N1CCN(c2cccc(C)c2C)CC1 (centres undefined)	-1	-0.99	1.4	-5.8*
N#Cc1c(NC(=O)c2ccccc2)sc2c1CCC2	.	.	0.8	0.86
Cc1c(C(=O)NCC2COc3ccccc3O2)oc2ccc(S(=O)(=O)N(C)C3CCCCC3)cc12 (centres undefined)	.	.	1.6	-4.3*
CCOC(=O)CNC(=O)CSc1nc2nc(C)c(Br)cc2[nH]1	-0.5	-0.062	2.3*	1.2
CCCCNC(=O)Nc1nnc(-c2ccccc2)o1	.	.	2.1*	1.2
COc1ccc(NC(=O)COC(=O)c2ccc(N3CCCC3=O)cc2)cc1OC	0.52	-0.034	0.8	-12*
COc1ccc(NC(=O)CSc2ccc(C)cc2)cc1	.	.	.	-1.3
CCOC(=O)Cn1c(S(=O)(=O)Cc2ccccc2Cl)nc(-c2ccccc2)c1-c1ccccc1	.	.	1.3	-7.3*
O=C(c1cc2n(n1)C(C(F)(F)F)CC(c1ccco1)N2)N1CCc2ccccc2C1 (centres undefined)	1.9	0.66	1.2	-3.7*
O=C(CSc1nc(N2CCCCC2)nc(N2CCCCC2)n1)N1CCN(c2ccccc2)CC1	-0.22	0.39	1.6	-8.8*
O=C(CSc1nnc(Cc2cccs2)n1-c1ccc(Cl)cc1)NCc1ccc2c(c1)OCO2	.	.	1.3	-8.5*
CCC(C(=O)NC1CCCC1)N(C(=O)Cn1nnc(-c2ccc(C)cc2)n1)C1CCCC1 (centres undefined)	.	.	.	-6.5*
CCOC(=O)N1CCN(c2nc(SC)nc3sc4c(c23)CC(C)(C)OC4)CC1	-0.091	1.2	1.4	-4.7*
CCc1nccn1S(=O)(=O)c1ccc(OC)c(C)c1C	.	.	1.3	-3.8*
CNC(=O)c1nc(C)c(C2(C)CC(c3cccc([N+](=O)[O-])c3)=NO2)s1 (centres undefined)	.	.	.	0.16
Cc1cc(N2C(=O)C(=O)/C(=C(/O)c3ccc(F)cc3)C2c2ccc(Cl)cc2)no1 (centres undefined)	0	-0.46	1.4	-6.2*
COc1cccc(CNCCSc2nnnn2C)c1OC	.	.	0.8	0.72
COc1ccc(OC)c(C(=O)CSc2nc3ncccc3[nH]2)c1	-0.31	0.41	2.8*	0.04
Clc1ccc(Cn2c(-c3cccnc3Cl)nc3ccccc32)c(Cl)c1	.	.	1.4	-3
Cc1cc(Cl)c(S(=O)(=O)N2CCCC2)cc1OCC(=O)NC1CCCCC1	.	.	2*	2.2
O=C(CCn1c(=O)[nH]c2ccsc2c1=O)N1CCN(c2cccc(Cl)c2)CC1	-0.19	0.055	1.1	-5.9*
CN(Cc1ccccc1)C(=O)CN(c1ccc(F)cc1)S(=O)(=O)c1ccc2c(c1)OCCO2	.	.	.	-5*
Cc1cc(Cl)c(S(=O)(=O)Nc2ccc3c(c2)OCO3)cc1OCC(=O)NC1CCCCC1	.	.	1.7	-4.2*
SMILES	M1 antagonist	M1 agonist	PLAP activator	Cav32 inh
COc1ccc(/C=N/c2nc3ccccc3n2C)cc1OC	0.15	1.6	0.9	1.5
O=S(=O)(Cc1ccccc1)N1CCCC(c2nc(-c3ccc(F)cc3)no2)C1 (centres undefined)	0.089	0.3	1	0.037
CCC(CCC(=O)Nc1ccn(-c2ccccc2)n1)C(=O)O (centres undefined)	-0.99	0.4	1.1	0.00051
COc1ccccc1NC(=O)Cc1noc(CSc2cc(C)c3ccccc3n2)n1	0.66	-0.67	1.3	-7*
CSc1sc(C(=O)NN)c2c1C(O)CCC2 (centres undefined)	.	.	.	-2.2
Cc1ccc(S(=O)(=O)N2CCC(=O)N(C(COCc3cccc(C(F)(F)F)c3)Cc3ccccc3)CC2)cc1 (centres undefined)	.	.	.	0.2
CSc1ncccc1C(=O)OCC(=O)N(C)C1CCS(=O)(=O)C1 (centres undefined)	.	.	0.9	-0.16
O=C(NCCCN1CCOCC1)c1onc(CSc2ccc(F)c(F)c2)c1C(=O)NCCCN1CCOCC1	.	.	.	-0.045
c1ccc2c(c1)[nH]c1c(N3CCC4(CC3)OCCO4)ncnc12	-1.3	1.4	0.8	0.53
CCOc1ccc(CNC(=O)CCCOc2cc(=O)n(C)c3ccccc23)cc1	.	.	1.8	.
